The campaign covered roughly 3,200 compounds. About 300 (9.4%) showed activity. The sample holds actives, similar compounds and a random draw of the others, so the mix is not that of the screen.
Test system: A673/TR/shEF
Assay: cell viability (LOESS-normalised, relative to median of negative controls) (log2 ratio); higher = more viable cells (less compound effect), active = hit call of the paper (over 3 MAD below the median)
Conditions: treatment time: 72 h
In short: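 Viability of A673/TR/shEF Ewing sarcoma cells was determined by CellTiter-Glo luminescence. The cells, at 1,500 per well in 384-well plates, were grown with or without doxycycline from 24 h before compound addition to switch on EWS-FLI1 shRNA knockdown, then exposed for three days to library compounds at two or more concentrations or to DMSO controls. Signals were LOESS-corrected plate by plate, normalised to the negative-control median and log2-transformed.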

[1] = 0.103 µM, library screen: screen3, EWS-FLI1 expression: high (no doxycycline)
[2] = 0.103 µM, library screen: screen3, EWS-FLI1 expression: low (doxycycline-induced shRNA knockdown)
[3] = 0.308 µM, library screen: screen3, EWS-FLI1 expression: high (no doxycycline)
[4] = 0.308 µM, library screen: screen3, EWS-FLI1 expression: low (doxycycline-induced shRNA knockdown)
[5] = 0.926 µM, library screen: screen3, EWS-FLI1 expression: high (no doxycycline)
[6] = 0.926 µM, library screen: screen3, EWS-FLI1 expression: low (doxycycline-induced shRNA knockdown)
[7] = 2.8 µM, library screen: screen3, EWS-FLI1 expression: high (no doxycycline)
[8] = 2.8 µM, library screen: screen3, EWS-FLI1 expression: low (doxycycline-induced shRNA knockdown)
[9] = 8.3 µM, library screen: screen3, EWS-FLI1 expression: high (no doxycycline)
[10] = 8.3 µM, library screen: screen3, EWS-FLI1 expression: low (doxycycline-induced shRNA knockdown)
[11] = 25 µM, library screen: screen3, EWS-FLI1 expression: high (no doxycycline)
[12] = 25 µM, library screen: screen3, EWS-FLI1 expression: low (doxycycline-induced shRNA knockdown)
[13] = 0.25 µM, library screen: screen1, EWS-FLI1 expression: high (no doxycycline)
[14] = 0.25 µM, library screen: screen1, EWS-FLI1 expression: low (doxycycline-induced shRNA knockdown)
[15] = 2.5 µM, library screen: screen1, EWS-FLI1 expression: high (no doxycycline)
[16] = 2.5 µM, library screen: screen1, EWS-FLI1 expression: low (doxycycline-induced shRNA knockdown)
[17] = 0.25 µM, library screen: screen2, EWS-FLI1 expression: high (no doxycycline)
[18] = 0.25 µM, library screen: screen2, EWS-FLI1 expression: low (doxycycline-induced shRNA knockdown)
[19] = 2.5 µM, library screen: screen2, EWS-FLI1 expression: high (no doxycycline)
[20] = 2.5 µM, library screen: screen2, EWS-FLI1 expression: low (doxycycline-induced shRNA knockdown)

Measured: cell viability (log2)

COCCn1c2c([n+](Cc3cnccn3)c1C)C(=O)c1ccccc1C2=O
active: [1] -3.94 | [2] -2.36 | [3] -3.88 | [4] -4.02 | [5] -3.96 | [6] -4.06 | [7] -4.31 | [8] -4.17 | [9] -4.31 | [10] -4.28 | [11] -4.31 | [12] -4.3

CC(=O)OCC(=O)[C@@]1(O)CC[C@H]2[C@@H]3CC[C@@H]4C[C@H](O)CC[C@]4(C)[C@H]3C(=O)C[C@@]21C
inactive: [13] 0.128 | [14] 0.0697 | [15] 0.109 | [16] -0.0114

COc1ccc(-c2cc(=O)c3ccccc3o2)cc1OC
inactive: [13] -0.0122 | [14] 0.00789 | [15] 0.068 | [16] 0.128

C=CC(C1=CC(=O)C(OC)=CC1=O)c1ccccc1 (stereo unspecified)
inactive: [13] 0.0774 | [14] 0.000535 | [15] 0.158 | [16] 0.101

C=C[C@@H](C1=CC(=O)C(OC)=C(OC)C1=O)c1ccccc1
active: [13] -0.165
inactive: [14] 0.026 | [15] -0.00361 | [16] 0.0945

C=CC(C1=CC(=O)C(OC)=CC1=O)c1ccc(OC)cc1 (stereo unspecified)
inactive: [13] 0.133 | [14] 0.135 | [15] 0.157 | [16] 0.265

COc1ccc(C2C3=C(CC(C)(C)CC3=O)OC3=C2C(=O)CC(C)(C)C3)cc1[N+](=O)[O-]
inactive: [13] 0.06 | [14] 0.0112 | [15] 0.134 | [16] -0.00188

CC1=C(O)C(=O)C(C(C)C)CC1 (stereo unspecified)
inactive: [13] 0.0674 | [14] 0.0473 | [15] 0.0636 | [16] 0.0767

COc1ccc(C2CC(=O)c3c(OC)cc(O)cc3O2)cc1 (stereo unspecified)
inactive: [13] 0.0309 | [14] -0.00204 | [15] -0.0215 | [16] 0.0561

CC1=C2[C@H]3OC(=O)[C@@H](C)[C@@H]3[C@@H](O)C[C@@]2(C)C=CC1=O
inactive: [13] 0.026 | [14] 0.0292 | [15] 0.113 | [16] 0.0749

CC(C)[C@@H](C)C=C[C@@H](C)[C@H]1CC[C@H]2C3=CCC4CC(=O)CC[C@]4(C)[C@H]3CC[C@]12C (stereo partly specified)
inactive: [13] 0.0656 | [14] 0.0592 | [15] 0.126 | [16] 0.0808

C[C@@H]1C/C=C/C=C/C=C/C=C/[C@H](OC2O[C@H](C)[C@@H](O)[C@H](N)[C@@H]2O)C[C@@H]2O[C@](O)(C[C@@H](O)C[C@H]3O[C@@H]3/C=C/C(=O)O1)C[C@H](O)[C@H]2C(=O)O (stereo partly specified)
inactive: [1] 0.0488 | [2] 0.0464 | [3] 0.0456 | [4] 0.0497 | [5] 0.0317 | [6] 0.0938 | [7] 0.0554 | [8] 0.0621 | [9] 0.0808 | [10] 0.0825 | [11] 0.128 | [12] 0.0916

CCCCCCCCCCCCCCCC(=O)C1=C(O)[C@@H](CO)OC1=O
inactive: 0.025 µM, library screen: screen1, EWS-FLI1 expression: high (no doxycycline) 0.213 | 0.025 µM, library screen: screen1, EWS-FLI1 expression: low (doxycycline-induced shRNA knockdown) 0.0909 | [13] 0.235 | [14] 0.112 | [16] 0.0271 | 25 µM, library screen: screen1, EWS-FLI1 expression: low (doxycycline-induced shRNA knockdown) -0.135
active: [15] -0.362 | 25 µM, library screen: screen1, EWS-FLI1 expression: high (no doxycycline) -0.293

CCCCCCCCCCCCCCCC(=O)NCCO
inactive: [17] 0.109 | [18] 0.0709 | [19] 0.0624 | [20] 0.0396

N#C/C(=C\c1cccc(Cl)c1)c1nc2ccccc2[nH]1
inactive: [13] 0.153 | [14] 0.256 | [15] 0.247 | [16] 0.148

CC(COc1ccccc1)NC(C)C(O)c1ccc(O)cc1 (stereo unspecified)
inactive: [13] 0.163 | [14] 0.0434 | [15] 0.178 | [16] 0.141

O=C(OCc1ccccc1)c1ccccc1
inactive: [13] 0.0522 | [14] 0.0983 | [15] 0.0811 | [16] 0.112

Oc1ccc(OCc2ccccc2)cc1
inactive: [1] 0.123 | [2] -0.0268 | [3] 0.0306 | [4] 0.0601 | [5] 0.0336 | [6] -0.0221 | [8] 0.0872 | [9] -0.00746 | [10] 0.0842 | [12] 0.0776
active: [7] -0.186 | [11] -0.212

C=C1CCC2OC2(C)CCC2C1CC2(C)C (stereo unspecified)
inactive: [13] 0.0308 | [14] 0.0474 | [15] 0.104 | [16] 0.0209

COc1ccc2c(c1OC)C(=O)O[C@H]2[C@@H]1c2ccccc2CCN1C
inactive: [13] 0.0344 | [14] 0.0398 | [15] 0.0365 | [16] -0.0658

CCC(C)C(NC)C(=O)O (stereo unspecified)
inactive: [13] 0.07 | [14] 0.0975 | [15] 0.13 | [16] -0.0496

COc1cccc(NC(=O)/C=C/c2ccc(Cl)cc2)c1
inactive: [17] 0.303 | [18] 0.124 | [19] 0.272 | [20] 0.108

Source: the supplement of paper PMC6089552
